Measurements reported in PubChem BioAssay (NCATS).
Where “and” joins values, the source holds several entries; their conditions need not be identical. Identical values can stand only once. Records with an inconclusive call do not appear. A number with no mark means an inactive call. Calls of active or inactive are those of the source. Calls come from the whole dose curve; as a rule, active = well fitted activation curve with a large enough effect; inconclusive = small, poorly fitted or top-dose-only effect; inactive = no such curve, though single readings can be large or run the other way.

The compounds below were run against Cellular tumor antigen p53 (Homo sapiens) (UniProt P04637) (assay: Primary qHTS for small molecule compounds that upregulate eGFP-tagged delta133p53alpha (in N-terminal) cells. (AID 2060322; note: nearly all actives have a fitted effect of over 75% in size;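 for activation: series mostly up to about 56 µM; 0% = DMSO vehicle and 100% = reference activator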)). Conditions: NCI-H358 eGFP-delta133p53alpha fluorescence, 24 h; activation: active compounds read high.
Chain of Cellular tumor antigen p53 (Homo sapiens) (P04637 whole entry, looked up): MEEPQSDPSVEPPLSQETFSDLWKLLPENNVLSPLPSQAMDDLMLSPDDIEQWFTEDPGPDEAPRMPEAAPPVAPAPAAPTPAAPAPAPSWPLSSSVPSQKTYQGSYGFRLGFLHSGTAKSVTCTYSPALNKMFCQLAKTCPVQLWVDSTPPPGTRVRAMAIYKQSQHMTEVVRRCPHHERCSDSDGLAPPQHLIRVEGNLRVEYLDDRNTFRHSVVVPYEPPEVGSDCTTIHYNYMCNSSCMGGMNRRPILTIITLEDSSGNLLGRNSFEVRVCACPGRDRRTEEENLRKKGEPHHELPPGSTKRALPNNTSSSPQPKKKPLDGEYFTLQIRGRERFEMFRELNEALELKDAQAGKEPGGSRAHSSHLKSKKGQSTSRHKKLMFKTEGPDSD
Procedure, shortened: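 NCI-H358 cells pre-induced 24 h with 10 ng/ml doxycycline to express N-terminal eGFP-delta133p53alpha, then dosed 24 h at 37C without doxycycline; fixed, Hoechst-stained, GFP intensity by laser scanning cytometry, normalized to DMSO (0%) and 57.5 uM 5-azacytidine (100%).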
Potency is the fitted concentration of half-maximal effect.

Q: With COc1cc(C(=O)N2CCOCC2)cc(OC)c1OC as the compound, how does the activation read?
A: 20.9%

Q: Which activation does the source give for Cc1cnc(NS(=O)(=O)c2ccc(N)cc2)nc1 here?
A: 2.82%

Q: With COc1nc(N)nc2c1ncn2[C@@H]1O[C@H](CO)[C@@H](O)[C@@H]1O as the compound, how does the activation read?
A: -17.5% and 19.2%

Q: Which activation does the source give for CCC(=O)c1c(O)cc(O)cc1O here?
A: -1.67%

Q: For CCOC(=O)[C@H]1O[C@H]1C(=O)N[C@@H](CC(C)C)C(=O)NCCC(C)C, which activation is on record?
A: 17.3%

Q: Which activation does the source give for Cc1onc(-c2ccccc2)c1C(=O)N[C@@H]1C(=O)N2[C@@H](C(=O)O)C(C)(C)S[C@@H]12 here?
A: -7.66%

Q: O=S(=O)(O)c1cc(I)c(O)c2ncccc12 was tested. Which activation did it give?
A: 11.7%

Q: For CCS(=O)(=O)c1ccc(OC)c(C(=O)OC)c1, which activation is on record?
A: 19.8%

Q: Oc1c(I)cc(I)c2cccnc12 was tested. Which activation did it give?
A: -5.86%

Q: With Nc1nc(-c2ccccc2)c(Br)c(=O)[nH]1 as the compound, how does the activation read?
A: -12.6%

Q: For CC1=C(CO)C(=O)O[C@@H]([C@@H](C)[C@H]2CC[C@H]3[C@@H]4C[C@H]5O[C@]56[C@@H](O)C=CC(=O)[C@]6(C)[C@@H]4CC[C@]23C)C1, which Potency is on record?
A: 3.85 µM (active)

Q: For CC(C)n1c(C=C[C@H](O)C[C@H](O)CC(=O)O)c(-c2ccc(F)cc2)c2ccccc21, which activation is on record?
A: -24.6%

Q: How did the activation turn out when O=C(O)c1ccnc2cc(C(OCCCN3CCCCC3)c3ccccc3Cl)[nH]c12 (stereo not given) was run?
A: 1.12%

Q: How did the activation turn out when O=C(O)[C@H](CC(=O)N1C[C@@H]2CCCC[C@H]2C1)Cc1ccccc1 was run?
A: -15.3%

Q: OCC(O)CS (stereo not given) was tested. Which activation did it give?
A: -8.47%

Q: Which activation does the source give for Cc1cccc(C=NNc2cc(N3CCOCC3)nc(OCCc3ccccn3)n2)c1 here?
A: -13.3%

Q: With CC(=O)N[C@@H](CC(C)C)C(=O)O as the compound, how does the activation read?
A: 0%

Q: How did the activation turn out when CCCCC(CC)COC(=O)c1ccc(N(C)C)cc1 (stereo not given) was run?
A: 0.837%

Q: Cc1noc(NS(=O)(=O)c2ccc(N)cc2)c1C was tested. Which activation did it give?
A: 9.21% and -0.487%

Q: For C[C@@H](O[C@H]1OCCN(Cc2n[nH]c(=O)[nH]2)[C@H]1c1ccc(F)cc1)c1cc(C(F)(F)F)cc(C(F)(F)F)c1, which activation is on record?
A: 7.53%

Q: For CN(C)CCOC(c1ccccc1)c1ccc(Br)cc1 (stereo not given), which activation is on record?
A: -6.21%

Q: How did the activation turn out when Cc1cc(O)c(C)c(C)c1O was run?
A: 17.5%

Q: For C[C@H]1C[C@@H]2[C@@H]([C@@H](O)C[C@@]3(C)[C@H]2CC[C@]3(O)C(=O)CO)[C@@]2(C)C=CC(=O)C=C12, which activation is on record?
A: -16.2%

Q: CN1C[C@H]2c3ccccc3Oc3ccc(Cl)cc3[C@@H]2C1 was tested. Which activation did it give?
A: -34.8% and -0.565%

Q: For CC(C)=CCC/C(C)=C/CC/C(C)=C/C(=O)OCC(=O)[C@@]1(O)CC[C@H]2[C@@H]3CCC4=CC(=O)C=C[C@]4(C)[C@H]3[C@@H](O)C[C@@]21C, which activation is on record?
A: -21.8%

Q: How did the activation turn out when O=c1ccc2ccccc2o1 was run?
A: 9.21%

Q: For CCc1cccc(CC)c1NC(=O)CN(CC(=O)O)CC(=O)O, which activation is on record?
A: 26.6%

Q: How did the activation turn out when CC1(C)[C@H]2CC[C@]3(C)[C@@H](C(=O)C=C4[C@@H]5C[C@@](C)(C(=O)O)CC[C@]5(C)CC[C@]43C)[C@@]2(C)CC[C@@H]1O was run?
A: 3.97%

Q: For O=C1Nc2cc(Cl)ccc2Oc2ccccc21, which activation is on record?
A: -1.69%

Q: For N#CC(=Cc1ccc(O)c(O)c1)C(=O)NCc1ccccc1, which Potency is on record?
A: 34.3 µM (active)

Q: With O=C(NC1CCN(CCc2c[nH]c3ccccc23)CC1)c1ccccc1 as the compound, how does the activation read?
A: 2.51%

Q: With C#C[C@]1(O)CC[C@@H]2[C@@H]3CCc4cc(O)ccc4[C@H]3CC[C@@]21C as the compound, how does the activation read?
A: 18.7%

Q: O=C(O)c1ccccc1C(=O)Nc1ccc(S(=O)(=O)Nc2nccs2)cc1 was tested. Which activation did it give?
A: 8.47%

Q: How did the activation turn out when CCCCOC(=O)CC(CC(=O)OCCCC)(OC(C)=O)C(=O)OCCCC was run?
A: -31.1%

Q: Nc1ccc(-c2ccc3ccccc3n2)cc1 was tested. Which activation did it give?
A: 29.5%

Q: For COc1ccc2c(c1)CC[C@H]1[C@@H]2CC[C@]2(C)[C@@H](NCCCCCCN3C(=O)C=CC3=O)CC[C@H]12, which activation is on record?
A: 38.4%

Q: Which activation does the source give for Oc1c(Cl)cc(Cl)c(Cl)c1Cc1c(O)c(Cl)cc(Cl)c1Cl here?
A: 19.8%

Q: For CC[C@H]1OC(=O)[C@H](C)C(=O)[C@H](C)[C@@H](O[C@H]2O[C@H](C)C[C@H](N(C)C)[C@@H]2O)[C@](C)(OC)C[C@@H](C)C(=O)[C@H](C)[C@H]2N(CCCCn3cnc(-c4cccnc4)c3)C(=O)O[C@]12C, which activation is on record?
A: 1.46%

Q: Cc1ccnc(NS(=O)(=O)c2ccc(N)cc2)n1 was tested. Which activation did it give?
A: -10.9%

Q: For CC(C)(C)NCC(O)COc1cccc2c1C[C@H](O)[C@H](O)C2 (stereo not given in full), which activation is on record?
A: 0%
